Only some compounds are listed: those with a hit (about 0.88% of all), similar ones and a draw of the others.
pAkt inh: Akt phosphorylation inhibition; Neuro2A IGF-stimulated pAkt S473 HTRF, 20 min; stronger effect = lower value; activity change, % for hits at 50 µM; 360,000 compounds, 0.32% hits; AID 651550; in the data active = activity change below about -80%; inconclusive = mostly about -51% to -80%; also: % is scaled to controls: 0 for no effect and ±100 for the full control effect
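Single-point screen (50 µM final compound) in Neuro2A cells stimulated 20 min with 6 nM IGF at 37 deg C. After lysis, Ser473-phosphorylated Akt read by HTRF (ex 330 nm, em 615/665 nm) as the 665/615 ratio.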
Six1-Eya2 blk: inhibitors of human Six1/Eya2 interaction | AlphaScreen GST-Six1/His-Eya2 binding, biochemical; stronger effect = lower value | activity change, % (no concentration beside the values) | 360,000 compounds, 0.56% hits | AID 651725; in the data active = activity change below about -65%; inconclusive = mostly about -30% to -63%; also: % is scaled to controls: 0 for no effect and ±100 for the full control effect
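AlphaScreen luminescence read after one hour at 37 °C in darkness. Pin-transferred compounds met GST-Six1 and His-Eya2 protein (5X stock 250 nM/500 nM) plus glutathione donor and Ni-chelate acceptor beads (5X, 50 ug/mL).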
CtBP-E1A blk: CtBP/E1A binding inhibition. AlphaScreen GST-E1A/His-CtBP binding, 1536-well; stronger effect = lower value. activity change, % (no concentration beside the values). 340,000 compounds, 0.49% hits. AID 651724; in the data active = activity change below about -65%; inconclusive = mostly about -30% to -63%; also: % is scaled to controls: 0 for no effect and ±100 for the full control effect
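GST-E1A and His-tagged CtBP (125 nM each as 5X stock) were preincubated with pin-transferred compound for 2 h at 37 °C in the dark, then glutathione donor and nickel acceptor beads were added for 1 h before AlphaScreen reading.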
Glioma ERSR ind: ER stress response induction in glioma; U87-MG GRP78 promoter luciferase reporter, 16 h; Potency, µM, without a hit: at the top dose activation, actives largely listed as activators; 420,000 compounds, 0.02% hits; also: potency is read from the fitted curve at half-maximal effect; series mostly up to about 76 µM; % of control where 0% means no effect; nearly all actives have a fitted effect of over 35% in size
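ERSR induction read as luciferase luminescence (Bright-Glo, 10 min at room temperature) in stably transfected human U87-MG glioma cells exposed to compounds for 16 h, using GRP78 as sensor.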
RGS4 inh: human RGS4 inhibition; 390,000 compounds, 0.039% hits; Potency, µM (highest dose often 114 µM), inactives show at the highest dose activity change, negative = inhibition, actives largely listed as inhibitors; P49798; Transcreener GDP fluorescence polarization, RGS4-accelerated GTP hydrolysis; also: potency is read from the fitted curve at half-maximal effect; % is scaled to controls: 0 for no effect and ±100 for the full control effect; nearly all actives have a fitted effect of over 75% in size
Target sequence (P49798 whole entry, looked up): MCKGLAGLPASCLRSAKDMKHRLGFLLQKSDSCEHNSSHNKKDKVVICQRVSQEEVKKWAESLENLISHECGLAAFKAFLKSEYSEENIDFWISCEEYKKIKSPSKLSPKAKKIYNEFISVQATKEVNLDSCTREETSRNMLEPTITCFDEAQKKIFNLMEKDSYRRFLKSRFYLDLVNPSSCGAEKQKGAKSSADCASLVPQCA
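MLSMR compounds (23 nl, pin-transferred) preincubated 10 min at room temperature with a 500nM (2x) first reagent, then RGS4 at 900nM (2x) plus Transcreener GDP mix added; fluorescence polarization (620/688 nm) read before and after 90 min at 30 °C.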
* hit, by the source's call; i = inactive; ? = inconclusive; . = no result shown; [ ] = dose if it differs, or a comment. Unless noted, calls follow the shape of the dose curve; as a rule, active = well fitted curve in the direction sought with a large enough effect; inconclusive = small, poorly fitted or top-dose-only effect, or another doubt; inactive = no such curve, though single readings can be large; an effect the other way counts as inactive or inconclusive.

SMILES	pAkt inh	Six1-Eya2 blk	CtBP-E1A blk	Glioma ERSR ind	RGS4 inh
NC1=NC2(CCCCC2)N=C(Nc2ccc(F)cc2F)N1	i	0	-3	-5%	-41%
Cc1ncc2c(c1CNC(=O)c1ccc3c(c1)OCO3)CCN(C(=O)c1csc3c1CCCC3)C2	.	.	.	-3%	.
CC1=C[C@@H](O)CC(C)(C)[C@@H]1/C=C/C(C)=C/C=C/C(C)=C/C=C/C=C(C)/C=C/C=C(C)/C=C/C1=C(C)C[C@H](O)CC1(C)C	.	.	.	0%	.
COc1cc(/C=C2/SC(N)=NC2=O)ccc1Oc1ccc([N+](=O)[O-])cc1[N+](=O)[O-]	i	-2	-8	-4%	-98%
CC(=O)c1ccc(OCCCC(=O)NNC(=O)c2ccccn2)cc1	i	?	-70*	0%	-9%
O=C1OC(NC(=O)c2ccccc2)C(n2cc(CO)nn2)=C1Cl (stereo not given)	-114%*	?	-17	3%	?
COc1ccc(NC(=O)CSc2ccc3nnc(-c4cccnc4)n3n2)c(OC)c1	i	?	-68*	-2%	-7%
CCn1c(SCc2ccc(C)cc2)nnc1C1CCN(S(=O)(=O)c2ccc(OC)cc2)CC1	-130%*	0	2	-5%	3%
CC/C(=C/c1ccccc1OC)c1cc(-c2ccccc2)cc2oc3ccccc3c12	.	.	.	-5%	.
COc1ccc(/C=C/C(=O)NCC2Cc3cc(Cl)cc(-c4ncccn4)c3O2)cc1 (stereo not given)	.	.	.	-4%	.
C=CCn1c(=O)c2ccccc2n2c(Sc3nnnn3-c3ccccc3)nnc12	-110%*	2	-3	2%	28%
O=C(CSc1nnc(COc2ccc(Cl)cc2)o1)Nc1nccs1	i	-87*	?	0%	.
CC(Oc1ccccc1)C(=O)NNC(=O)c1ccccn1 (stereo not given)	i	-67*	22	-3%	-9%
O=C(COc1ccccc1)NCC(=O)N/N=C/c1ccc(O)cc1O	i	-80*	-91*	-7%	-9%
Nc1ncnc2c1ncn2[C@@H]1O[C@H](COP(=O)(O)OP(=O)(O)OP(=O)(O)O)[C@@H](O)[C@H]1O	i	0	6	2%	-104%
COc1cc(NC(=O)c2cc([N+](=O)[O-])ccc2NC(=O)CNCc2ccccn2)cc(OC)c1	i	-91*	-84*	-3%	?
Cc1ccc(C(=O)NC2CCCCCC2)o1	-140%*	-1	1	0%	-3%
Cc1ccc(-c2csc3nc4c5ccccc5c(NCCCN(C)C)nn4c(=O)c23)cc1	i	-67*	?	-7%	5%
COCCCNC(=S)N/N=C/c1ccc(O)cc1O	i	-90*	-93*	7%	-15%
CCCCc1cc(O)c(CCCC)c(O)c1	i	-6	-1	22µM*	-28%
O=C(CSc1nccc(=O)[nH]1)c1ccccc1Br	i	-70*	-68*	6%	-1%
CN1CCN(C(c2ccc(Cl)cc2)c2cc(Cl)c3cccnc3c2O)CC1 (stereo not given)	i	?	-80*	-7%	?
Cc1ccc2ccccc2[n+]1CCCCI	.	.	.	-3%	.
O=C(C[n+]1ccccc1)N/N=C/c1cc(Br)ccc1O	i	-88*	0	0%	-16%
Cc1csc[n+]1CC(=O)c1ccc(I)cc1	.	.	.	2%	.
SMILES	pAkt inh	Six1-Eya2 blk	CtBP-E1A blk	Glioma ERSR ind	RGS4 inh
Cc1cc(C)n2nc(C(=O)NCC3Cc4cccc(-c5ccc(S(C)(=O)=O)cc5)c4O3)cc2n1 (stereo not given)	.	.	.	3%	.
COCCCN1C(=O)C(O)=C(C(=O)c2ccco2)C1c1ccccc1 (stereo not given)	-108%*	-5	1	-3%	4%
O=S(=O)(NCCNC/C=C/c1ccc(Br)cc1)c1cccc2cnccc12	.	.	.	-10%	.
CCCCCCc1nc2c(=O)[nH]c3ccccc3c2o1	-87%*	1	14	-3%	-5%
O=C(NC(c1cccnc1)C(F)(F)F)c1cnn(-c2nccc(-c3cccs3)n2)c1C1CC1 (stereo not given)	.	.	.	2%	.
COc1cc2c(cc1OC)-c1cc(Nc3cccc(F)c3)nc(=O)n1CC2	i	-79*	-10	2%	-1%
COc1cccc(N=Nc2ccc(O)c3ncccc23)c1	i	-70*	-96*	4%	-24%
CSc1nnc(C)c(/C=C/NOCc2ccc(Cl)cc2)n1	i	-6	-2	-4%	-4%
Cc1cccc(-n2c(Cc3ccccc3)nnc2SCC(=O)N2CCOCC2)c1	i	-2	-2	-2%	17%
CCOC(=O)c1sc(NC(=O)C(CC)Sc2nnc3c4ccccc4n(C(C)C)c3n2)nc1C (stereo not given)	i	1	7	0%	-5%
CC(=NNC(=O)c1ccncc1)c1ccc2ccccc2c1O	i	?	?	-5%	-10%
COc1cc(=O)n2c(c1C(=O)N(C)Cc1nonc1C)CCN(Cc1cc(C)ccc1C)CC2	.	.	.	-2%	.
COc1c(O)c(=O)n2c3ccccc3c3ccnc1c32	i	-77*	-82*	-1%	-4%
CCCCCn1c(=S)[nH]c2ncccc2c1=O	i	4	-3	-4%	-19%
COCc1c(C(=O)NC2CCCCC2)cnn1-c1nccc(-c2cc(C)sc2C)n1	.	.	.	5%	.
O=C(O)c1ccc(NC2=C/C(=N/S(=O)(=O)c3cccs3)c3ccccc3C2=O)cc1	i	?	?	-14%	.
COCC(=O)Nc1cc(C(=O)N2CCC(c3ccccc3)CC2)cc2nc(-c3ccccc3)n(C)c12	.	.	.	-5%	.
O=c1oc2c(O)c(O)cc3c(=O)oc4c(O)c(O)cc1c4c23	i	-74*	-13	?	?
Cc1ccc(CN2[C@H](C)[C@H](c3ccccc3)OCCS2(=O)=O)cc1	.	.	.	-1%	.
O=C(N/N=C/c1ccc(O)cc1O)C(=O)N/N=C/c1ccc(O)cc1O	i	-68*	-92*	-1%	-29%[56.9 µM]
O=[N+]([O-])c1cccc(S(=O)(=O)N2CCN(c3nc(-c4ccccc4)nc4ccccc34)CC2)c1	.	.	.	-3%	25%
Cc1c(C(=O)N2CCOc3ccccc3C2)sc2ncnc(NCCCN3CCOCC3)c12	.	.	.	-3%	.
CCn1c2ccc(C)cc2c2n[nH]c(=S)nc21	i	-75*	-88*	-3%	?
CC(=O)Nc1ccc2c(c1)C(=O)c1ccccc1C2=O	i	?	?	-3%	11%
O=C(C[n+]1ccccc1Cl)c1ccc(F)cc1	.	.	.	-3%	.
NC(c1ccccc1)c1csc(Nc2ccc(C(=O)NCCCO)cn2)n1 (stereo not given)	i	-83*	-85*	-1%	.
C/C(=N\NC(=O)c1c[nH]c2ccccc12)c1ccc(C)o1	i	-79*	-86*	9%	-29%

Compound activity (PubChem)
